# Compound activity: PubChem, National Center for Advancing Translational Sciences (NCATS)
# DT40 TDP1 no CPT – qHTS for Inhibitors of human tyrosyl-DNA phosphodiesterase 1 (TDP1): qHTS in cells in absence of CPT. DT40 Tdp1-/- hTDP1 cells, no CPT, ATP luminescence, 48 h. Potency, µM (highest dose often 46.2 µM), for the others: at the top dose activity change, negative = growth inhibition, usual class: inhibitors. 420,000 compounds, 15% hits; also: potency is read from the fitted curve at half-maximal effect; % is scaled to controls: 0 for no effect and ±100 for the full control effect; nearly all actives have a fitted effect of over 55% in size
#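 A cellular qHTS used chicken DT40 cells lacking endogenous Tdp1 but carrying stably transfected human TDP1. Compounds were applied without camptothecin, and cell growth kinetics were judged by ATP-dependent luminescence after ≥48 hr.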
# TDP1 inh – blocks human tyrosyl-DNA phosphodiesterase 1; Q9NUW8; recombinant TDP1, AlphaScreen DNA substrate cleavage; Potency, µM (highest dose often 130 µM), for inactives: top-dose activity change, negative = inhibition, hits mostly inhibitors; 350,000 compounds, 0.28% hits; AID 485290; also: potency is read from the fitted curve at half-maximal effect; % is scaled to controls: 0 for no effect and ±100 for the full control effect; nearly all actives have a fitted effect of over 40% in size
# Target sequence (Q9NUW8 whole entry, looked up): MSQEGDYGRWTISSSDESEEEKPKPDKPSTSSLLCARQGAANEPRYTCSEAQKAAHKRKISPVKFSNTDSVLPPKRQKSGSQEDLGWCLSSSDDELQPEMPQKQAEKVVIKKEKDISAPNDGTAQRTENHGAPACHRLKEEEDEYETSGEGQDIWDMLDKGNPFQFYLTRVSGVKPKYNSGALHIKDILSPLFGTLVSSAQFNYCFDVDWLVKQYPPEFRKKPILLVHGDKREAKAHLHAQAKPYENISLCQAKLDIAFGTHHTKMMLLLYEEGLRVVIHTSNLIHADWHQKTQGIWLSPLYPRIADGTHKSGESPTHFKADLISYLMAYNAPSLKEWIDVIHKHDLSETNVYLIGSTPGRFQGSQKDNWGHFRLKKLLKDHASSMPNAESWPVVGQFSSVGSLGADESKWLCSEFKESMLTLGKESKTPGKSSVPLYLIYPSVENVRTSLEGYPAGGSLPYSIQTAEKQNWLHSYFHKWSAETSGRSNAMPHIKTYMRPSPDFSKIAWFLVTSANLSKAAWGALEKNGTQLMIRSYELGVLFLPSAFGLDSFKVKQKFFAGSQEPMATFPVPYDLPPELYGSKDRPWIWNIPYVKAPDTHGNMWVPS
#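 Steps: enzyme plus compound, 15 min RT; add biotin/phosphotyrosine-FITC oligonucleotide (15 nM final), react 5 min; add donor/acceptor beads (10 ug/ml final), 10 min; read AlphaScreen. Tdp1 at 1 nM final.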
# TGFb SMAD3 inh – inhibitors of TGF-b signaling; HepG2 CAGA-GFP TGF-b/SMAD3 reporter, GFP fluorescence, 18 h; TGF-beta stimulated, 500 pg/mL final; Potency, µM (series often up to 46.1 µM), for inactives: at the top dose activity, negative = inhibition, hits mostly inhibitors; 410,000 compounds, 1.2% hits; also: potency is read from the fitted curve at half-maximal effect; % is scaled to controls: 0 for no effect and ±100 for the full control effect; nearly all actives have a fitted effect of over 65% in size
#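 HEPG2 CAGA-GFP reporter cells (1000/well, DMEM with 1% FBS) received compounds, then recombinant TGF-beta at 500 pg/mL final for 18 hours at 37 degrees C. Per-cell GFP summed per well was normalised to unstimulated and stimulated DMSO controls before curve fitting.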
# HepG2 viability – counter-screen for TGF-b inhibitors: cytotoxicity in HepG2 cells; Potency, µM (series often up to 46.1 µM), for the others: at the top dose activity change, negative = cytotoxicity, hits mostly cytotoxic; 410,000 compounds, 0.76% hits; HepG2 CAGA-GFP viability, ATP luminescence, 18 h; also: potency is read from the fitted curve at half-maximal effect
#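 HepG2 CAGA-GFP cells (1000/well, DMEM with 1% FBS) received compound, then TGF-beta at 500 pg/mL final, and were incubated 18 hours at 37 degrees C. Viability was read by CellTiter-Glo luminescence. Media-only wells were set as complete cell-killing and DMSO as no toxicity.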
# IL-1B inflam inh – inflammasome signaling inhibition, IL-1 beta readout; 360,000 compounds, 4.7% hits; activity change, % at 57.5 µM; THP-1 LPS/ATP IL-1B secretion, AlphaLISA, 16 h; active compounds read low; in the data active = activity change below about -50%; inconclusive = mostly about -30% to -49%; also: % is scaled to controls: 0 for no effect and ±100 for the full control effect
#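 THP-1 cells pretreated 1 hr with compounds (up to 57.5 uM final), then stimulated with LPS (250 ng/mL final) plus ATP (1.25 mM final); secreted IL-1B measured by AlphaLISA after 16 hr, decreased signal indicating inhibition.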
# DT40 TDP1 CPT – DT40-hTDP1 cell growth loss with CPT; chicken DT40 Tdp1-/-;hTDP1 cells + 20 nM CPT, ATP luminescence, 48 h; Potency, µM (top dose mostly 46.2 µM), inactives show at the highest dose activity change, negative = growth inhibition, actives largely listed as inhibitors; 420,000 compounds, 12% hits; AID 686979; also: potency is read from the fitted curve at half-maximal effect; % is scaled to controls: 0 for no effect and ±100 for the full control effect; nearly all actives have a fitted effect of over 55% in size
#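 Cell growth measured by CellTiter-Glo luminescence after a minimum 48 h, 37 C compound exposure with 20 nM CPT in Tdp1-knockout DT40 cells stably expressing hTDP1, seeded 400/well; qHTS titration format.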
# The depositor's hits bear a star; i = inactive; ? = inconclusive; . = no result shown; [ ] = another dose, or the depositor's remark. Shown are actives, neighbours in structure and some others; about 19% of the full set was active somewhere. Unless noted, calls follow the shape of the dose curve; as a rule, active = well fitted curve in the direction sought with a large enough effect; inconclusive = small, poorly fitted or top-dose-only effect, or another doubt; inactive = no such curve, though single readings can be large; an effect the other way counts as inactive or inconclusive.
SMILES,DT40 TDP1 no CPT,TDP1 inh,TGFb SMAD3 inh,HepG2 viability,IL-1B inflam inh,DT40 TDP1 CPT
Cc1c(P(=S)(c2ccccc2)c2ccccc2)c2ccccc2n1C(=O)Cc1ccccc1,.,0%,.,.,.,.
CCCCC(C=O)CC (stereo not given),.,12%,.,.,.,.
CCOC(=O)[C@H]1[C@H]2COc3ccc(OC)cc3[C@@H]2N2C(=O)CN(Cc3ccco3)C(=O)[C@@]12C,-26%,3%,-17%,2%,-18,?
COc1ccc(C(=O)NCC(c2cccs2)N2CCc3ccccc32)cc1OC (stereo not given),21µM*,-4%[0.505 µM],-22%,-22%,-12,?
CCOc1cc(N2CCOCC2)c(OCC)cc1NC(=O)c1cc(-c2ccco2)nc2ccccc12,23µM*,0%,-15%,-44%,-4,?
CCN(C[C@H]1N[C@@](C)(C(=O)OC)[C@H]2C(=O)N(Cc3ccccc3)C(=O)[C@@H]12)C(=O)COC,13%,1%,7%,4%,13,-3%
Cc1ccc2c(CC(=O)NNC(=O)c3ccccc3O)coc2c1,26µM*,0%,-10%,-21%,93,?
CC1CCN(c2nc3nonc3nc2Nc2ccc(F)cc2)CC1,?,5%,?,2%,-76*,13%
CCOC(=O)N1CCN(c2c(F)cc3[nH]c(=S)[nH]c3c2Br)CC1,18µM*,13%,-1%,-16%,27,?
NC(CCc1ccccc1)c1csc(Nc2cnccn2)n1 (stereo not given),13µM*,.,-18%,-19%,-24,23µM*
O=C(c1ccc2c(=O)n(Cc3ccccc3)c(=S)[nH]c2c1)N1CCCC1,?,8%,2%,-25%,36,-22%
COc1ccc(N2CCN(C(=O)CCc3ccccc3OC)CC2)cc1,?,.,36%,-6%,-10,?
O=C(NCc1ccncc1)C(=O)NCC1OCCN1S(=O)(=O)c1cc(F)ccc1F (stereo not given),-12%,.,-5%,-19%,2,-13%
N#CCC(=O)N/N=C/c1cc(Br)ccc1OCc1cccc2ccccc12,?,.,-22%,-1%,-15,?
COC(=O)CNC(=O)C1Cc2ccccc2CN1S(=O)(=O)c1cccs1 (stereo not given),-8%,3%,4%,17%,-74*,-18%
COc1cc(CN2CC(=O)N(c3ccc(C)c(Cl)c3)C2=S)cc(OC)c1OC,21µM*,.,-8%,-11%,-13,?
Cc1cc(/C=N/NC(=O)c2cccc(F)c2)c(C)n1-c1ccccc1,29µM*,7%,-16%,-25%,-26,?
CCOc1ccccc1N1CCN(C(=O)CCCc2nc3ccccc3s2)CC1,16µM*,1%,?,-4%,5,?
Cc1ccc(NC(=O)CC2Nc3cc(C)c(C)cc3NC2=O)c(C)c1 (stereo not given),?,.,-3%,-8%,.,?
COc1cccc(C2Nc3ccccc3-c3nnc(SCc4ccccc4)nc3O2)c1OC (stereo not given),-46%,.,3%,0%,.,?
COc1ccc(OC)c(-c2csc(NC(=O)CSc3ccc([N+](=O)[O-])cc3)n2)c1,16µM*,11%,?,-32%,-69*,?
CC(C)(C)C(=O)Nc1ccc(N2CCN(c3ccc(C(F)(F)F)cn3)CC2)nc1,1.5µM*,5%,0%,13%,42,?
COc1ccc(NC(=O)C(CC(C)C)NC(=O)C2CCC(C)CC2)c(OC)c1 (stereo not given),?,6%,-7%,-17%,?,15µM*
CC(C)CCSc1nnc2n(-c3ccccc3)c(=O)c3c4c(sc3n12)CC(C)CC4 (stereo not given),-19%,5%[2.28 µM],-13%,1%,.,-16%
O=C1C[C@@H](c2ccc(O)cc2)Oc2cc(O[C@@H]3O[C@H](CO)[C@@H](O)[C@H](O)[C@H]3O)cc(O)c21,.,8%,.,.,.,.
SMILES,DT40 TDP1 no CPT,TDP1 inh,TGFb SMAD3 inh,HepG2 viability,IL-1B inflam inh,DT40 TDP1 CPT
Cn1c(=O)c2cc(NC(=O)Cc3cccc4ccccc34)ccc2n1-c1ccccc1,21µM*,.,11%,4%,30,16µM*
COc1ccccc1N(C)S(=O)(=O)c1ccc(C(=O)Nc2cccc(Br)c2)cc1,16µM*,0%,-20%,-8%,-60*,?
Cc1cccc([C@H]2[C@@H]3C=CC(C)C[C@@H]3C(=O)N2Cc2ccccc2)c1 (stereo not given in full),.,4%,.,.,.,.
O=C(Nc1ccc(Oc2ncnc3cc(Cl)ccc23)nc1)c1cccs1,-28%,.,-14%,-20%,2,-17%
COC(=O)C(NC(=O)c1ccco1)(Nc1cc(C)ccn1)C(F)(F)F (stereo not given),-6%,0%,14%,3.2µM*,9,-11%
COc1ccc(SC[C@H](C)CN2CC[C@H](C)CCC2=O)cc1,?,0%,-22%,-22%,-13,?
N#Cc1ccccc1NC(=O)CSC1=Nc2ccccc2C2CC=NN12 (stereo not given),23µM*,0%,-2%,-12%,25,15µM*
CCc1ccccc1NC(=O)c1cnc(N2CCCCC2)c2ccccc12,?,-7%,-12%,-19%,.,18µM*
COc1cc(NC(=O)c2ccc(-n3cnc4cccnc43)cc2)cc(OC)c1,.,0%,-18%,0%,.,.
COc1cc2c(cc1OC)C(Nn1cnnc1)=NC1(CCCC1)C2,7%,1%,4%,-9%,-12,-2%
CC(CC(=O)Nc1ccc2c(c1)c(=O)n(C)n2-c1ccccc1)c1ccccc1 (stereo not given),5.2µM*,.,-1%,2%,73,5.2µM*
O=C(NCc1cccc(C(F)(F)F)c1)C1CC(c2ccccc2F)=NO1 (stereo not given),29µM*,.,?,-3%,-23,?
CSc1nnc(Cn2c(=O)sc3ccccc32)n1-c1ccccc1,21µM*,9%,-26%,-41%,24,21µM*
COCCn1c(=O)c(-c2cc(F)cc(F)c2)nc2cnc(Oc3cccc(Cl)c3)nc21,-19%,.,.,.,.,?
Cc1c(C(=O)N(C)Cc2cscn2)sc2ncnc(NC[C@H]3CCc4ccccc4O3)c12,?,.,.,.,.,-19%[9.04 µM]
OCCN1CCN(CC(O)COc2ccc(-c3ccccc3)cc2)CC1 (stereo not given),?,4%,0%,-24%,-5,?
CCc1ccc(OCC(=O)NNC(=S)NC(=O)C2CC2)c(Br)c1,13µM*,5%,-1%,1%,110,16µM*
COc1ccc(C(=O)OCC(=O)N2CCc3ccccc3C2)cc1OC,-18%,0%,10%,12%,0,?
